IL-1B inflam inh: blocks inflammasome-driven IL-1 beta release | THP-1 LPS/ATP IL-1B secretion, AlphaLISA, 16 h; hits give low values | activity change, % at 57.5 µM | 360,000 tested, 4.7% active | AID 743279; in the data active means activity change below about -50%; inconclusive means mostly about -30% to -49%; further: on the % scale 0 is the no-effect control and ±100 the full control effect
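Secreted IL-1B measured by AlphaLISA bead assay after 16 h compound exposure of THP-1 cells; compounds (final up to 57.5 uM) added 1 h before LPS (250 ng/mL) and ATP (1.25 mM) stimulation; lower signal means less secretion.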
TDP1 cell noCPT: qHTS for Inhibitors of human tyrosyl-DNA phosphodiesterase 1 (TDP1): qHTS in cells in absence of CPT; AID 686978, 2013; Potency, µM (titrated, usually from 46.2 µM), inactives show at the highest dose activity change, negative = growth inhibition, usual class: inhibitors; DT40 Tdp1-/- hTDP1 cells, no CPT, ATP luminescence, 48 h; 420,000 tested, 15% active; further: potency means the concentration at half of the fitted maximal effect; on the % scale 0 is the no-effect control and ±100 the full control effect; nearly all actives have a fitted effect of over 55% in size
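Chicken DT40 Tdp1-/- cells stably complemented with human TDP1 were seeded at 400 cells/well with DMSO in place of 20 nM camptothecin. After compound pinning, cells grew at least 48 hr at 37 °C; viability read by CellTiter-Glo luminescence.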
DT40 TDP1 CPT: DT40-hTDP1 cell growth loss with CPT; Potency, µM (series often up to 46.2 µM), inactives show at the top dose activity change, negative = growth inhibition, actives largely listed as inhibitors; chicken DT40 Tdp1-/-;hTDP1 cells + 20 nM CPT, ATP luminescence, 48 h; 420,000 tested, 12% active; further: potency means the concentration at half of the fitted maximal effect; on the % scale 0 is the no-effect control and ±100 the full control effect; nearly all actives have a fitted effect of over 55% in size
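Chicken DT40 Tdp1-/- cells stably complemented with human TDP1 were seeded at 400 cells/well in medium containing 20 nM camptothecin, exposed to pin-transferred compounds, and grown at 37 °C for at least 48 hr. Viability was read as ATP luminescence.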
ClpP mod: qHTS Assay for Activators of ClpP | AID 651965, 2013 | 340,000 tested, 1.9% active | purified B. subtilis ClpP, FRET peptide cleavage, 20 min | Potency, µM (top dose mostly 57.5 µM), for the others: at the highest dose activity change, negative = active | ATP-dependent Clp protease proteolytic subunit (Bacillus subtilis (strain 168)), P80244; active means well fitted falling curve with a large enough effect; inconclusive means small, poorly fitted or top-dose-only effect; inactive means no such curve, though single readings can be large or run the other way; further: potency means the concentration at half of the fitted maximal effect; the source files actives as falling curves though it sought activators and does not explain the sign; nearly all actives have a fitted effect of over 65% in size
Target sequence (P80244 whole entry, looked up): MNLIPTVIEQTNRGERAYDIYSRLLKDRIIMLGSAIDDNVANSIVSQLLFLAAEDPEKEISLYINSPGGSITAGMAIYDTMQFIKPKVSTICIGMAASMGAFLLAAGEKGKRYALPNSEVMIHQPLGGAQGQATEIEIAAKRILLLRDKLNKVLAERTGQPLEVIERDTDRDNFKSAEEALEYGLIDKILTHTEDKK
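Buffer: 100 mM Tris/HCl pH8, 100 mM KCl, 0.05% low protease BSA, 2.5% glycerol, 0.01% Tween-20. ClpP 10 microg/mL final; 20 min RT; delta FRET normalized to ADEP and DMSO controls.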
DRD3 antagonist: D3 dopamine receptor (human) antagonism; D3R cells, DiscoveRx beta-arrestin luminescence, antagonist mode; hits give low values; max response, negative = inhibition, %; 360,000 tested, 2.5% active; in the data active means max response below about -50%; inconclusive means no clear call, values can overlap the other calls; further: on the % scale 0 is the no-effect control and ±100 the full control effect
Target sequence (P35462 whole entry, looked up): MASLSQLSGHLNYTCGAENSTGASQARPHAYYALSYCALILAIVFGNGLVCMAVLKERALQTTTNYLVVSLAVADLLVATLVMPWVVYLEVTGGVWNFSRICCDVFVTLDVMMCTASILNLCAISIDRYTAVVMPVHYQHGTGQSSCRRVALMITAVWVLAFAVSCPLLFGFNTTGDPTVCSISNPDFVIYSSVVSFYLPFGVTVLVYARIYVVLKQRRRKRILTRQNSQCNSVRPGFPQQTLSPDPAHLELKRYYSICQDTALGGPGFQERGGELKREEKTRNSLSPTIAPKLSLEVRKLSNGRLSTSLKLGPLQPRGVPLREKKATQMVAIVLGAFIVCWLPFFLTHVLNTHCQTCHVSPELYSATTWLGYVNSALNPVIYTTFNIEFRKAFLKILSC
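Cells plated overnight at 1500 cells/well, then exposed to library compounds with dopamine controls for 90 minutes at 37 degrees C. DiscoveRx reagent added for 30–60 minutes at room temperature; luminescence read, quantitative HTS format.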
D3 ag: agonists of human D3 dopamine receptor. P35462. D3R DiscoveRx beta-arrestin cells, luminescence, 90 min. max activation, %. 410,000 tested, 0.58% active. AID 652048; in the data active means max activation above about 30%; further: 0% is about no effect
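Cells at 1500/well, incubated overnight, then treated with pinned compounds (dopamine as control) for 90 min at 37 degrees C. DiscoveRx reagent added for 30 - 60 minutes at room temperature; luminescence read.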
The depositor's hits bear a star; i = inactive; u = inconclusive; x = no result shown; [ ] = dose if it differs, or a comment. In the library only some 21% were active in any assay of this set; here they are far more common. Unless noted, the call rests on the fitted dose curve; in most records, active means well fitted inhibition curve with a large enough effect; inconclusive means small, poorly fitted or top-dose-only effect; inactive means flat fitted curve, though single readings scatter.

SMILES	IL-1B inflam inh	TDP1 cell noCPT	DT40 TDP1 CPT	ClpP mod	DRD3 antagonist	D3 ag
CC(C)(C)n1nnnc1C(c1cccs1)N(Cc1cccnc1)Cc1ccccc1Cl (centres undefined)	-12	18µM*	u	1%	-58*	-8
CCN(CC)C(=O)C1CCCN(Cc2ccccc2C(F)(F)F)C1 (centres undefined)	9	u	u	2%	2	-3
CN(C)c1cccc(C(=O)NN2C(=O)NC3(CCCCC3)C2=O)c1	1	-24%	-23%	7%	6	5
Cc1ccc(NC(=O)C2CCCN(S(=O)(=O)c3ccc(F)cc3)C2)cc1 (centres undefined)	x	16µM*	23µM*	1%	x	0
CN(C)S(=O)(=O)c1ccc2c(c1)N(CC(=O)Nc1ccc(OC(F)(F)F)cc1)C(=O)CS2	x	u	16µM*	-1%	x	-9
CSc1nncc(=O)[nH]1	22	23µM*	u	1%	-18	-8
Cc1ccc(COC(=O)c2[nH]c3c(c2C)C(=O)CC(c2ccc(N(C)C)cc2)C3)cc1 (centres undefined)	x	-31%	-37%	-2%	x	-2
CC(=O)c1cc2c(cc1NC(=O)C1CN(C(C)=O)c3ccccc3O1)OCO2 (centres undefined)	16	21µM*	15µM*	20µM*	-8	0
Cc1nn(C)c(Cl)c1CN1CCCC(C(=O)Nc2ccc(-c3cscn3)cc2)C1 (centres undefined)	-69*	u	16µM*	25µM*	7	-17
CC1C(=O)N(Cc2cn(CCC3OCCCO3)nn2)CCS(=O)(=O)N1Cc1ccc(-c2ccc(Cl)cc2)cc1 (centres undefined)	-7	6.5µM*	12µM*	-6%	29	11
CCOc1ccccc1C=C1CCc2ccccc2C1=O	-10	u	u	0%	15	5
COc1ccccc1C=Cc1ccnc2ccccc12	-93*	u	u	0%	-9	6
CC(Oc1ccc(F)cc1F)C(=O)NNC(=S)NCC1CCCO1 (centres undefined)	0	-24%	1%	2%	-4	-7
CCN(CC(=O)Nc1ccc(OC)cc1)CC(=O)Nc1ccc(Br)cc1F	9	-22%	u	x	10	-5
COC(=O)c1cc(C(=O)Nc2nc3ccccc3[nH]2)cc([N+](=O)[O-])c1	19	23µM*	-24%	x	27	3
COc1ccc(OCC2c3cc(OC)c(OC)cc3CCN2C(=O)c2ccc(F)cc2)cc1 (centres undefined)	x	u	-28%	1%	x	-8
CCc1nc2c(OCc3ccccc3C)cccn2c1N(C)C(=O)CC(C)C	1	18µM*	21µM*	0%	0	-7
CCCCC(CC)CNC(=O)c1cc2ccccc2c(=O)o1 (centres undefined)	2	u	-5%	-1%	6	10
O=[N+]([O-])c1c(NCCCO)cc(N2CCN(Cc3ccc4c(c3)OCO4)CC2)c2nonc12	-10	5.8µM*	6.5µM*	1%	11	5
COc1ccc(Cn2cc(CN3CCOCC3)nn2)cc1	-27	17%	6%	0%	9	4
CCOc1ccc(CN(CC)C(=O)Cc2c[nH]c3ccccc23)cc1OC	0	15µM*	u	x	4	1
Cc1cc(CNC(=O)COC(=O)C2CC3CCCC(C2)C3=O)cc(C)c1O (centres undefined)	1	19%	-5%	0%	10	0
COc1ccc(N2CCN(C(=O)CCS(=O)(=O)c3ccc(C)cc3)CC2)cc1	-2	-29%	u	-5%	-19	-3
COCC(=O)Nc1ccc2c(c1)[C@@H]1C[C@H](CC(=O)NCc3cccc(F)c3)O[C@@H](CO)[C@@H]1O2	9	-19%	-23%	0%	-8	-6
CS(=O)(=O)N1CCCC(C(=O)N2CCN(c3cccc(Cl)c3)CC2)C1 (centres undefined)	-1	u	21µM*	x	-5	-3
SMILES	IL-1B inflam inh	TDP1 cell noCPT	DT40 TDP1 CPT	ClpP mod	DRD3 antagonist	D3 ag
COc1cc(Cl)ccc1OCc1cc(C(=O)NC(C)Cc2cccnc2)no1 (centres undefined)	-7	u	u	28µM*	-4	7
Nc1nnc2c(n1)CCCC2	-4	-1%	2%	1%	-29	5
Cc1ccc(N(C(=O)CS(=O)CC(=O)Nc2ccc(F)cc2)C(C)C(=O)NC(C)(C)C)cc1 (centres undefined)	-20	-22%	-8%	x	-9	-8
c1ccc2c(C3=NNC(=NC4CCCCC4)SC3)c[nH]c2c1	-96*	u	u	0%	-14	-7
CC(=O)C(Cl)C(=O)Nc1ccccc1 (centres undefined)	-86*	4.1µM*	2.6µM*	-1%	-23	-11
CC1(C(=O)NCc2cccs2)Cc2c(-c3ccc(C(N)=O)cc3)ccnc2O1 (centres undefined)	43	3.3µM*	2.6µM*	-10%	-71*	-8
CCCCCCCC/C=C\C/C=C\C/C=C\CCCC(=O)NCCO	x	-13%[4.12 µM]	-8%[4.12 µM]	x	x	x
CNc1ccc(C(=O)OCC(=O)NCc2ccc3c(c2)OCO3)cc1[N+](=O)[O-]	6	u	2%	0%	-20	-3
Cc1ccc(NC2CCCN(C(=O)c3ccc4nccnc4c3)C2)cc1C (centres undefined)	i	-5%	7%	16µM*	-9	0
O=C(Cc1ccc(NC(=O)C2CCCN(C(=O)C3CCC3)C2)cc1)Nc1cccc(C(=O)N2CCCCC2)c1 (centres undefined)	8	u	-9%	-2%	31	-8
CCCCc1c(C)c2ccc(OC)c(/C(C)=N\O)c2oc1=O	u	18µM*	u	8.9µM*	-1	-1
Cc1cc(C)n2c(Nc3ccc4c(c3)OCCO4)c(CCc3ccccc3)nc2n1	10	5.8µM*	8.2µM*	-3%	149	22
CC(=O)c1ccc(OCC(=O)NC2CCCCCC2)cc1	14	-13%	-5%	-3%	u	-9
CCCCOc1ncnc2c1[nH]c1ccccc12	1	7.3µM*	10µM*	18µM*	16	8

Source: PubChem BioAssay
